The record followed here is PubChem BioAssay AID488969 (Vanderbilt High Throughput Screening Facility, 2010).

In all, about 110,000 compounds were measured (“z-score”: median about -0.1, highest 2% from about 2 on). The entries come from a sample that favours the highest values as a whole. Calls of active or inactive are those of the source.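 How the source made its calls: active means z-score in the third read window above 3 or below -3; inactive means the rest.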

The target in the experiment is Metabotropic glutamate receptor 8 (Rattus norvegicus) (UniProt P70579). Put plainly: rat mGluR8 modulators via GIRK flux, primary screen, cell-based, thallium flux, HTS (AID 488969). To be noted: HEK293 rat mGluR8, GIRK (G protein-gated inwardly rectifying potassium channel) thallium flux, FluoZin2; at 10 µM; stronger effect = higher value; submaximal glutamate (EC20) added with thallium.
Metabotropic glutamate receptor 8 (Rattus norvegicus), sequence (P70579 whole entry, looked up): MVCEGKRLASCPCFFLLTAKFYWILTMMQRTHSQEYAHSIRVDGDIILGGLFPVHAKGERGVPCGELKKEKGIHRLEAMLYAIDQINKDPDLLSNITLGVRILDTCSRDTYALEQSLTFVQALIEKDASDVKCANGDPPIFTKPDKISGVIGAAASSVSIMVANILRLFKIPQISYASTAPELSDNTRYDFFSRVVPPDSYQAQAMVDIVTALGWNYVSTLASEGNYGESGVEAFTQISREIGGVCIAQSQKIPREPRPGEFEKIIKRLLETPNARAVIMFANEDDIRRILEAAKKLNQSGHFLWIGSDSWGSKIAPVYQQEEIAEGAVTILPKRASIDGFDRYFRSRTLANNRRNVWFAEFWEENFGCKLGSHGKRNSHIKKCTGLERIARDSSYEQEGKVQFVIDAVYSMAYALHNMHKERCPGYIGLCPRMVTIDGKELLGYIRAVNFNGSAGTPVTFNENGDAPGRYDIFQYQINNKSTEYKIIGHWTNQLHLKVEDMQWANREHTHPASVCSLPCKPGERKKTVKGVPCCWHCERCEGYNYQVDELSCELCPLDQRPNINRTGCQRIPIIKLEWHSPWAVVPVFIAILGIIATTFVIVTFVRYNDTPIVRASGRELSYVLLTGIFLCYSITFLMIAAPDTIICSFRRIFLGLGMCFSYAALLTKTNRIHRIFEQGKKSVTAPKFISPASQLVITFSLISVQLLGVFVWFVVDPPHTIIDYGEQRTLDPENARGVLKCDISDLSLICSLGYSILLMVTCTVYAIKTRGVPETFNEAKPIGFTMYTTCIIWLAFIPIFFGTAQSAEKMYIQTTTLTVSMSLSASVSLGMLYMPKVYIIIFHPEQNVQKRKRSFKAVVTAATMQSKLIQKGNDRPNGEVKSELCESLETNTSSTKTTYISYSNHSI
For `O=C(Nc1ccccc1)c1cccnc1N1CCCC1`, the z-score is 0.569.

Take `CCOc1cc(C)c(Cl)cc1S(=O)(=O)NCc1ccc2c(c1)OCO2`: the z-score was determined as -0.837.

As for `O=C(CCNc1cc(Cl)cc(Cl)c1)c1cccs1`, the z-score came out at 0.0113.

Regarding `CCC(=O)NCCCCNC(=O)CC`, the z-score is 0.217.

As for `Cc1ccc(-c2nnc(-c3ccccc3)o2)cc1`, the z-score is -0.254.

Turning to `COc1cc2cc3c(N)c(C(=O)Nc4sc(C)c(C)c4C#N)sc3nc2cc1OC`, the z-score was found to be 0.0438.

Take `COc1ccc(/C=N\NC(=O)/C(=C\Nc2nccc(C)n2)NC(=O)c2ccccc2)cc1`: the z-score was -0.263.

Take `CC(=O)N(c1ccccc1)c1nc(C)cc(C)c1C#N`: the z-score was -0.111.

`Cc1ccc(S(=O)(=O)Nc2ccc3c(c2)CCC3)cc1`: the z-score was -0.101.

`CCn1c(SCC(=O)Nc2cccc(C(C)=O)c2)nnc1C(C)C` gave a z-score of 2.28.

On to `NC(=S)N/N=C/c1ccc(-c2cc(Cl)ccc2Cl)o1`, for which the z-score was determined as 2.21.

As for `O=C(NCc1ccncc1)C1CCCN(S(=O)(=O)Cc2ccccc2)C1` (centres undefined), the z-score was -0.193.

Turning to `COc1cccc(CNC(=O)CN(c2cc(C)cc(C)c2)S(=O)(=O)c2c(C)noc2C)c1`, the z-score is 2.13.

Regarding `Nc1ccc(C(=O)OCC(=O)NC2CCCc3ccccc32)cc1[N+](=O)[O-]` (centres undefined), the z-score came to -0.347.

Consider `O=C(NC(=S)Nc1ccc(N2CCOCC2)cc1)c1ccc2c(c1)OCCO2`, for which the z-score came out at 0.0862.

For the molecule `Cc1ccccc1-n1nc(CSc2nc3ccccc3[nH]2)c(-c2ccccc2)c1N`, the z-score is -0.755.

For the molecule `CC1Cc2ccccc2N1C(=S)NC(=O)c1ccc(Cl)cc1Cl` (centres undefined), the z-score was 13.5 (active).

As to `N#Cc1c(N)sc2c1CCN(CCc1ccccc1)C2`, the z-score is 0.208.

In turn, `C/C(=N\NC(=S)NCc1ccccc1)c1ccc2ccccc2c1` had a z-score of 2.12.

Regarding `CCCCN(CCCC)S(=O)(=O)c1ccc(NC(=O)c2ccc([N+](=O)[O-])cc2Cl)cc1`, the z-score is 3.01 (active).

Regarding `CC(=O)N1c2c(ccc3ccccc23)C(C)CC12CCCCC2` (centres undefined), the z-score turned out to be -0.635.

For `C/C(Cn1cnc([N+](=O)[O-])n1)=N\NC(=O)c1ccc(Br)cc1`, the z-score was found to be -0.261.

Consider `CCCCn1nnc(NC(=O)COc2ccc(Cl)c(C)c2)n1`, for which the z-score was 0.0561.

Take `COC(=O)c1sc2nc(SCc3ccccc3C#N)n(N)c(=O)c2c1C`: the z-score was 0.247.

`Cn1nc(Oc2nc(N3CCOCC3)nc(N3CCOCC3)n2)ccc1=O` came in with a z-score of 0.165.

On to `CN(C)CCCNC(=O)COc1ccc(Br)cc1Cl`, for which the z-score was found to be 0.032.

In the case of `O=C1OCCC1Sc1nc2ccccc2n1Cc1ccccc1` (centres undefined), the z-score was -1.37.

Regarding `CCc1nnc(NC(=O)CSc2nnc(-c3ccccc3O)n2CC)s1`, the z-score came out at -0.195.

In turn, `Clc1ccc(C(c2ccccc2)N2CCNCC2)cc1` (centres undefined) had a z-score of 2.16.

`NC(=O)c1cccnc1Sc1ccc(Cl)cc1`: the z-score is -0.431.

On to `COc1cc2[nH]c(=O)n(CCCCCC(=O)N3CCN(c4ccccc4)CC3)c(=O)c2cc1OC`, for which the z-score was -0.317.

`Cc1[nH]c2ccccc2c1/C=N/NC(=O)c1cc(-c2cccs2)[nH]n1` registered a z-score of -0.101.

On to `O=C(Cc1ccc(Cl)cc1)NC(=S)Nc1ccccc1N1CCOCC1`, for which the z-score was 0.883.

In turn, `COc1cc(/C=N/NC(=O)c2ccc([N+](=O)[O-])cc2Cl)cc(Br)c1O` had a z-score of 0.0738.

Take `N#C/C(=C\c1ccc(-c2cccc(C(F)(F)F)c2)o1)C(=O)Nn1cnnc1`: the z-score is -0.113.

On to `CCCC(=O)Nc1c(-c2ccc(OC)cc2)c(=O)c2ccccc2n1C`, for which the z-score is -0.253.

Turning to `Cc1cc(-c2n[nH]c(=S)n2CC(C)C)cs1`, the z-score is -0.405.

`O=C(NC1(C(F)(F)F)NC(=O)N(Cc2cccnc2)C1=O)c1ccncc1` (centres undefined): the z-score was found to be 2.13.

`COc1ccc(-c2nc(-c3cccc(C)c3)[nH]c(=O)c2C#N)cc1` displayed a z-score of -0.296.

Regarding `Cc1ccc(-c2csc3ncnc(-n4nnc5ccccc54)c23)cc1C`, the z-score was -0.0158.

Consider `COc1ccc(CC(=O)NCc2ccc3c(c2)OCO3)cc1`, for which the z-score was -0.347.

The molecule `CCCN(Cc1ccc(N(CC)CC)cc1)CC1CC1` displayed a z-score of 2.1.

Turning to `O=C(Nc1ccccc1)Nc1ccc2snnc2c1`, the z-score was -0.373.

`COCCn1c(=S)[nH]c2ncccc2c1=O` yielded a z-score of 0.35.

For the molecule `COc1cc(OC)cc(-n2nnnc2SCC(=O)N2CCCC2)c1`, the z-score stood at 0.154.

Turning to `C/C(=N\NC(=O)CSc1nnc(C)s1)c1ccc(O)cc1`, the z-score is 0.00192.

Consider `CCC(C)c1ccccc1NC(=O)COC(=O)c1ccc2c(c1)S(=O)(=O)c1ccccc1C2=O` (centres undefined), for which the z-score was 2.17.

The molecule `Cc1ccccc1C(=O)Nc1nc(=S)ss1` yielded a z-score of 2.56.

On to `CCOc1nc(C)ccc1-c1noc(-c2ccncc2)n1`, for which the z-score is 0.775.

As to `Clc1ccccc1CSc1nc2ccncc2[nH]1`, the z-score is 0.533.

On to `CCOc1cccc(OCCCCN2CCOCC2)c1`, for which the z-score was -0.982.

Consider `O=C(CN1CCC(n2nnc3cc(F)ccc32)CC1)N1CCc2ccccc2C1`, for which the z-score was -0.899.

Regarding `S=C(NCc1cccs1)Nc1ccc(Cl)cc1`, the z-score is 0.118.

As for `CCOC(=O)CN1C(=O)C2(OCCCO2)c2ccccc21`, the z-score was -0.0349.

On to `O=C(Cn1c(=O)oc2cc(S(=O)(=O)N3CCCCCC3)ccc21)NC1CCCCCCC1`, for which the z-score was -0.034.

In the case of `CNC(=S)N1CCN(C(=O)c2ccco2)CC1`, the z-score is 2.05.

In turn, `O=C(CSc1nc2cc(C(F)(F)F)ccc2n1Cc1ccccc1)NC1CCS(=O)(=O)C1` (centres undefined) yielded a z-score of -0.137.

`O=S1(=O)CC(N2CCOCC2)c2ccccc21` (centres undefined): the z-score was -0.0158.

In turn, `O=C(Oc1c(Cl)cc(Cl)c2cccnc12)c1cccs1` had a z-score of 2.7.
